# In ChEMBL document CHEMBL1157539, “Thousands of chemical starting points for antimalarial lead identification” (Nature, 2010):
# Key:
# Format in all cases: functional
# [1] = tested on: Plasmodium falciparum; experiment: GSK_TCMDC: Inhibition of Plasmodium falciparum 3D7 in whole red blood cells, using parasite LDH activity as an index of growth. Test compounds present at 2uM
# [2] = tested on: Plasmodium falciparum; experiment: GSK_TCMDC: Inhibition of Plasmodium falciparum Dd2 in whole red blood cells, using parasite LDH activity as an index of growth. Test compounds present at 2uM
# [3] = tested on: HepG2; experiment: GSK_TCMDC: Percent inhibition of human HepG2 cell line. Test compounds present at 10uM.
SMILES,Inhibition [1] [%],Inhibition [2] [%],Inhibition [3] [%]
Cc1nc(-c2nc(N3CCC(O)CC3)ncc2-c2ccsc2)sc1C,83,35,6
O=C(NC1CCN(Cc2ccccc2)C1)c1ccc(Nc2ccc(Br)cc2)nc1.O=C(O)C(F)(F)F (configuration not stated),94,21,19
CCOc1ccccc1CNc1nccc(NCc2ccccc2OC)n1,87,66,50
Cc1c(CCc2cccc(F)c2F)[nH]c2ccccc2c1=O,91,90,41
Cc1ccc(NC(=O)c2cc([N+](=O)[O-])ccc2NCc2cccnc2)cc1Cl,86,58,9
CCCC(=O)Nc1ccc(Nc2nc(C)cc(N3CCCC3)n2)cc1,100,46,31
Cc1cnc(CN(Cc2ccc(-c3ccc(CNCCc4ccc(S(C)(=O)=O)cc4)cn3)cc2)C(=O)c2ccc([N+](=O)[O-])c(C)c2)cn1.O=C(O)C(F)(F)F,93,15,0
Cc1c(CCC#N)c(NCc2ccccc2)n2c(nc3ccccc32)c1C#N,100,99,16
CC(C)(C)C1CCC(C(=O)c2ccc3ccccc3c2O)CC1 (configuration not stated),83,63,0
Cc1ccc(C)c(Sc2ccc(NC(=O)CN3CCN(C(=O)c4ccco4)CC3)cc2)c1,96,93,28
CC(=O)c1ccccc1C(=O)N1CCOc2ccc(C(O)C(c3ccccc3)c3ccccc3)cc2C1 (configuration not stated),96,98,10
CCCNC(=O)Nc1ccc(N(C)c2ccnc(NC3CC3)n2)cc1,100,88,28
CCc1cn(C)c2c(N3CCCC3=O)cc(C(=O)N[C@@H](Cc3ccccc3)[C@H](O)CNC(C)(C)CCCC(C)C)cc12,97,98,15
CN1CCC(NCCS(=O)(=O)c2cccc(Nc3ccc(-c4cccc(F)c4)cn3)c2)CC1,99,0,27
COc1cc2nc(N3CCC(CNC(=O)c4ccc(NC(=O)c5ccc(Cl)cc5)cc4)CC3)nc(N)c2cc1OC,100,100,98
COc1ccc2ncc(F)c(CCN3CCC(NCc4cc(Br)c5c(c4)OCCO5)CC3)c2n1.Cl,100,94,26
Br.CC1CCC2(CC1)N=C(N)N=C(N)N2OCc1ccc(Br)c2ccccc12 (configuration not stated),96,40,46
COCCCNc1sc(S(=O)(=O)c2ccccc2)nc1S(=O)(=O)c1ccc(Cl)cc1,95,87,0
Cc1ccc(NC(=O)C2CCC2)cc1-c1ccc(C(=O)NCC2CC2)cc1,98,3,13
CCCCOc1c(CCC)cc(Cc2cnc(N)nc2N)cc1CCC.Cl,97,0,27
Fc1ccc2[nH]c(-c3cccc(-c4cccc(CN5CCN(c6cnccn6)CC5)c4)c3)nc2c1.O=C(O)C(F)(F)F,93,35,17
CN(C)S(=O)(=O)c1ccc(C(=O)N(c2nc(-c3ccccc3)cs2)C2CCCCC2)cc1,98,46,7

SMILES,Inhibition [1] [%],Inhibition [2] [%],Inhibition [3] [%]
CN(Cc1ccc(-c2ccc(C(F)(F)F)cc2)cc1)C(=O)Cn1c(CCc2cccc(F)c2F)nc(=O)c2ccc(N3CCN(CCN4CCCCC4)CC3)nc21.O=C(O)C(O)C(O)C(=O)O,100,100,100
O=C(O)C(F)(F)F.O=S(=O)(NC1CCN(c2ccnc3cc(Cl)ccc23)C1)c1cccc(F)c1 (configuration not stated),98,88,19
O=C(Cn1c(SCc2cccc(F)c2F)cc(=O)c2ccccc21)N(CCCn1ccnc1)Cc1ccc(-c2ccc(C(F)(F)F)cc2)cc1,99,99,21
Cc1cc(N(C)C)nc(Nc2ccc(NC(=O)c3ccccc3C)cc2)n1,93,16,0
COc1ccccc1CCNC(=O)c1cc(Br)cc(N2CCN(c3ccncc3)CC2)c1.O=C(O)C(F)(F)F,84,32,38
CC(C)C(C(=O)Nc1ccc(S(=O)(=O)N(C)C)cc1)c1ccc(Cl)cc1 (configuration not stated),100,98,27
COc1ccc(CCOc2c(C)nc(N)nc2N)cc1OC.Cl,96,22,66
Br.COc1ccc(OCCCCON2C(=N)N=C(N)NC2(C)C)cc1,92,95,54
COc1ccccc1NC(=O)CSc1nc2cccnc2n1-c1ccccc1OC,94,91,0
O=C(Nc1cccc(OC2CCN(Cc3ccsc3)CC2)c1)c1ccc(C(F)(F)F)cc1.O=C(O)C(F)(F)F,98,5,25
COc1ccc2nccc([C@@H](O)CN3CCC(NCc4cc5c(Cl)cccc5[nH]4)CC3)c2c1.O=C(O)C(=O)O,100,74,40
CN(C)CCN(Cc1ccccc1)c1ccc([N+](=O)[O-])cc1C(F)(F)F.O=C(O)C(F)(F)F,96,89,40
Cc1noc(-c2cccs2)c1C(=O)NC(C)c1cccc2ccccc12 (configuration not stated),97,95,0
Cc1cc(N)c2cc(NC(=O)c3cccc(C(=O)Nc4ccc5nc(C)cc(N)c5c4)c3)ccc2n1.Cl,94,92,9
Cc1ccc(O)cc1Nc1ccnc2cc(-c3cccc(CNCCS(C)(=O)=O)c3)ccc12,99,100,9
Cc1ccc(C(C)C)cc1CON1C(=N)N=C(N)NC1(C)C.Cl,94,92,66
CC(=O)Nc1ccc(CN2CCC(CNC(=O)c3cc(-c4cccc(Cl)c4)cs3)C2)cc1.O=C(O)C(F)(F)F (configuration not stated),91,1,24
COc1cc(C(=O)N2CCC(CCN3CCC4(CC3)CN(S(C)(=O)=O)c3ccccc34)CC2Cc2ccc(Cl)c(Cl)c2)cc(OC)c1OC.Cl (configuration not stated),100,99,29
Cc1cc(Nc2ccc(OCc3ccccc3Cl)cc2)c2cc(Cl)ccc2n1.Cl,100,58,33
CCC(CC)n1c(C)cc2c3c(N)nc(N)nc3ccc21,95,95,61
CCOc1ccc2c(c1)N(C(=O)C=Cc1ccccc1)C(C)(C)c1ssc(=S)c1-2,83,77,3
O=C(Nc1cccc(-c2nn3ccccc3c2-c2ccnc(Nc3ccc(-c4cc[nH]n4)cc3)n2)c1)c1c(F)cccc1F,98,98,68
